Laboratory results as given in PubChem BioAssay (NCATS).
A number with no mark means an inactive call. Results filed as inconclusive are left out. A call without a number means that no potency is given here. Calls of active or inactive are those of the source. The call rests on the fitted dose curve; in most records, active means well fitted curve in the direction sought with a large enough effect; inconclusive means small, poorly fitted or top-dose-only effect, or another doubt; inactive means no such curve, though single readings can be large; an effect the other way counts as inactive or inconclusive.

Tests used:
[1] = qHTS to identify inhibitors of the type 1 interferon - major histocompatibility complex class I in skeletal muscle: primary screen against the NCATS Pharmaceutical Collection (AID 1347407);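 further: luminescence of HiBiT knocked into endogenous HLA-B as interferon-induced MHC class I level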
How it was run: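 HLA-B HiBiT myoblasts, dexamethasone-free growth medium + 4 ng/ml IFN-b; compounds pinned 1 h after seeding, […] from 46 uM; 24 h, 37 C, 5% CO2; lytic HiBiT detection, 10 min RT, luminescence.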

[2] = target: Protein phosphatase 1D (Homo sapiens) (UniProt O15297); test: RapidFire Mass Spectrometry qHTS Assay for Modulators of WT P53-Induced Phosphatase 1 (WIP1) (AID 1347424);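 further: amount of dephosphorylated VEPPL-S-QETFS peptide product formed by WIP1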; further: potency means the concentration at half of the fitted maximal effect; on activity change, negative = inhibition: series mostly up to about 63 µM
How it was run: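 WIP1 (10 nM final) was preincubated 1 h at room temperature with compounds in Tris-HCl pH 7.5, 30 mM MgCl2, TCEP, EGTA, BSA; 2 uM VEPPL-pS-QETFS phosphopeptide was added for 5 min, quenched with formic acid, and dephosphorylated product quantified by RapidFire MS.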

[3] = qHTS to identify inhibitors of the type 1 interferon - major histocompatibility complex class I in skeletal muscle: primary screen against the NCATS LOPAC collection (AID 1347405);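 further: lytic HiBiT luminescence reporting HLA-B protein level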
How it was run: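 Cells: C25cl48 human myoblasts, HiBiT-tagged HLA-B*08:01, stimulated with IFN-beta 4.0 ng/ml. Compounds are titrated 1:4.3 over 7 points from 46 uM final and incubated 24 hrs; endogenous MHC class I is quantified by HiBiT lytic luminescence.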

[4] = qHTS for inhibitors of adenylyl cyclases using a fission yeast platform: a pilot screen against the NCATS LOPAC library (AID 1347410)
How it was run: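 Read-out: fbp1-GFP fluorescence by laser scanning cytometry (488 nm laser), a gain of signal when AC/cAMP-PKA signalling is inhibited. Strain CHP2027 expressing AC9, GNAS and PDE4D2; compounds at up to 57 µM; 18 h, 30C.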

[5] = qHTS to identify inhibitors of the type 1 interferon - major histocompatibility complex class I in skeletal muscle: primary screen against the NCATS Mechanism Interrogation Plate v5.0 (MIPE) Libary (AID 1347411); further: nearly all actives have a fitted effect of over 65% in size; further: potency means the concentration at half of the fitted maximal effect
How it was run: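 Cells were genome-edited human myoblasts carrying a HiBit tag on endogenous HLA-B. They were treated with IFN-beta (4.0 ng/ml) and titrated compounds (top 46 uM) for 24 hrs before lytic HiBiT detection.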

Sequence of Protein phosphatase 1D (Homo sapiens) (O15297 whole entry, looked up): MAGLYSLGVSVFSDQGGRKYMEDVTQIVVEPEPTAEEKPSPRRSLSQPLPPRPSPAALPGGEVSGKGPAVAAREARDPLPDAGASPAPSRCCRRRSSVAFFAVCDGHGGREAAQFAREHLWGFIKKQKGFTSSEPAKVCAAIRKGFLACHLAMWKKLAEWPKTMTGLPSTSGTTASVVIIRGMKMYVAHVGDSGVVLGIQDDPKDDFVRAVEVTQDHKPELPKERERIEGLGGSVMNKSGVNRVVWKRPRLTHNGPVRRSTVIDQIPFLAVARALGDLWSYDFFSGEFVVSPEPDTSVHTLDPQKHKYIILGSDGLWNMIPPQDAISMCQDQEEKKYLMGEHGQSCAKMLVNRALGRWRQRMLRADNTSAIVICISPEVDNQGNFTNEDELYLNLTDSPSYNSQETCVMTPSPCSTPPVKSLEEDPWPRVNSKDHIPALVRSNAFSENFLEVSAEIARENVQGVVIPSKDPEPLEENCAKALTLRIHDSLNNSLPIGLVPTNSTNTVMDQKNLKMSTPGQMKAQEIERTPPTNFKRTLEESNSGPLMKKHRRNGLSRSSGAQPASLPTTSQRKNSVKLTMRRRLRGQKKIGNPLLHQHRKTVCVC

## CCOCCOC(C)=O
[1]
  outcome: inactive
[2]
  Potency: inactive

## CC(C)Oc1cccc(NC(=O)c2ccccc2C(F)(F)F)c1
[1]
  outcome: inactive
[2]
  Potency: inactive

## O=C1CCCN1CC#CCN1CCCC1
[3]
  Potency: inactive
[4]
  outcome: inactive

## COc1ccc(C(c2ccc(OC)cc2)C(Cl)(Cl)Cl)cc1
[1]
  outcome: inactive
[2]
  Potency: inactive

## CCC1(CCC(C)C)C(=O)NC(=O)NC1=O
[1]
  outcome: inactive
[2]
  Potency: inactive

## O=S(=O)(O)C(F)(F)C(F)(F)C(F)(F)C(F)(F)C(F)(F)C(F)(F)C(F)(F)C(F)(F)F
[1]
  outcome: inactive
[2]
  Potency: 1.58 µM (active)

## Cc1cc(O)ccc1Cl
[1]
  outcome: inactive
[2]
  Potency: inactive

## CC(C)(C)NC[C@H](O)c1ccc(O)cc1Cl
[1]
  outcome: inactive
[2]
  Potency: inactive

## CC1=C(C(=O)O)N2C(=O)[C@@H](N)[C@H]2SC1
[1]
  activity change, negative = inhibition: -3.5% [at 19 µM]
[2]
  activity change, negative = inhibition: 5.52% [at 26.6 µM]

## CC1(C)CC/C(=C/c2ccc(Cl)cc2)C1(O)Cn1cncn1 (stereo not given)
[1]
  outcome: inactive
[2]
  Potency: inactive

## CC[C@@H](C(N)=O)N1CCCC1=O
[3]
  Potency: inactive
[4]
  outcome: inactive
[5]
  Potency: inactive

## CCCN1CCO[C@@H]2c3cc(O)ccc3OC[C@H]21
[3]
  Potency: inactive
[4]
  outcome: inactive
[5]
  Potency: inactive

## O=C(N[C@H]1CN2CCC1CC2)c1ccc(Cl)cc1
[3]
  Potency: inactive
[4]
  outcome: inactive
[5]
  Potency: inactive

## C=CCC1=C(C)C(OC(=O)C2C(C=C(C)C)C2(C)C)CC1=O (stereo not given)
[1]
  outcome: inactive
[2]
  Potency: inactive

## c1cc2ccc3cccc4ccc(c1)c2c34
[1]
  outcome: inactive
[2]
  Potency: inactive

## Oc1ccc2c3c1O[C@H]1c4[nH]c5c(c4C[C@@]4(O)[C@@H](C2)N(CC2CC2)CC[C@]314)C[C@@]1(O)[C@H]2Cc3ccc(O)c4c3[C@@]1(CCN2CC1CC1)[C@H]5O4
[3]
  Potency: inactive
[4]
  outcome: inactive

## ClC1=C(Cl)[C@]2(Cl)[C@@H]3[C@@H]4C[C@@H]([C@H]5O[C@@H]45)[C@@H]3[C@@]1(Cl)C2(Cl)Cl
[1]
  outcome: inactive

## O=C(O)c1cc(Oc2ccc(C(F)(F)F)cc2Cl)ccc1[N+](=O)[O-]
[1]
  outcome: inactive

## O=[N+]([O-])c1c(Cl)c(Cl)cc(Cl)c1Cl
[1]
  outcome: inactive
[2]
  Potency: inactive

## COC(=O)[C@@H](N)CCCN=C(N)N[N+](=O)[O-]
[3]
  Potency: inactive
[4]
  outcome: inactive
[5]
  Potency: inactive

## CCCCCCCCc1ccc(O)cc1
[1]
  outcome: inactive
[2]
  Potency: inactive

## O=S(=O)(O)C(F)(F)C(F)(F)C(F)(F)C(F)(F)F
[1]
  outcome: inactive
[2]
  Potency: inactive

## CC(O)CN1CCN(CC(=O)[O-])CCN(CC(=O)[O-])CCN(CC(=O)[O-])CC1.[Gd+3] (stereo not given)
[1]
  outcome: inactive
[2]
  Potency: inactive

## COC(=O)c1cncn1C(C)c1ccccc1 (stereo not given)
[1]
  outcome: inactive
[2]
  Potency: inactive

## CCCCC(CC)COC(=O)c1ccccc1C(=O)OCC(CC)CCCC (stereo not given)
[1]
  outcome: inactive
[2]
  Potency: inactive

## CC(C)(C)C(O)C(Oc1ccc(Cl)cc1)n1cncn1 (stereo not given)
[1]
  outcome: inactive
[2]
  Potency: inactive

## C[N+]1(C)C2CCC1CC(OC(=O)C(CO)c1ccccc1)C2 (stereo not given)
[3]
  Potency: inactive
[4]
  outcome: inactive

## NC(=O)CN1CC(O)CC1=O (stereo not given)
[3]
  Potency: inactive
[4]
  outcome: inactive

## CS(=O)(=O)c1ccc(C(=O)C2C(=O)CCCC2=O)c([N+](=O)[O-])c1
[1]
  outcome: inactive

## O=[N+]([O-])/N=C1\NCCN1Cc1ccc(Cl)nc1
[1]
  outcome: inactive
[2]
  Potency: inactive

## COc1nn(CSP(=S)(OC)OC)c(=O)s1
[1]
  outcome: inactive
[2]
  Potency: inactive

## C=CCN1CC[C@]23CCCCC2[C@H]1Cc1ccc(O)cc13 (stereo not given in full)
[3]
  Potency: inactive
[4]
  outcome: inactive

## Nc1ccc([N+](=O)[O-])cc1
[1]
  outcome: inactive
[2]
  Potency: inactive

## Nc1c(Cl)c(Cl)c(Cl)c(Cl)c1Cl
[1]
  outcome: inactive
[2]
  Potency: inactive

## Fc1cc(Br)ccc1CBr
[1]
  outcome: inactive
[2]
  Potency: inactive

## O=[N+]([O-])c1ccc([As](=O)(O)O)cc1
[1]
  outcome: inactive
[2]
  Potency: inactive

## COc1ccc2c(c[n+](C)c3c4cc5c(cc4ccc23)OCO5)c1OC
[4]
  outcome: inactive

## COCCOCCO
[1]
  outcome: inactive
[2]
  Potency: inactive

## Oc1ccc2c3c1O[C@H]1[C@@H](O)C=C[C@H]4[C@@H](C2)NCC[C@@]341
[1]
  outcome: inactive
[2]
  Potency: inactive

## Cc1nccc2c1[nH]c1ccccc12
[4]
  outcome: inactive

## O=C(O)COc1ccccc1
[1]
  outcome: inactive
[2]
  Potency: inactive

## COC1=C[C@@H]2[C@@H]3Cc4ccc(OC)c(O)c4[C@]2(CCN3C)CC1=O
[5]
  Potency: inactive

## CN[C@@H]1C[C@@H](c2ccc(Cl)c(Cl)c2)c2ccccc21
[4]
  outcome: inactive

## C=CC(=O)NCNC(=O)C=C
[1]
  outcome: inactive
[2]
  Potency: inactive

## Cc1ccc(Cl)c(O)c1
[1]
  outcome: inactive
[2]
  Potency: inactive

## CCCCOC(=O)c1ccccc1C(=O)OCc1ccccc1
[1]
  outcome: inactive
[2]
  Potency: inactive

## COC(C)(C)CCCC(C)C/C=C/C(C)=C/C(=O)OC(C)C (stereo not given)
[1]
  outcome: inactive
[2]
  Potency: inactive

## O=S(=O)(c1ccc(Cl)cc1)c1ccc(Cl)cc1
[1]
  outcome: inactive
[2]
  Potency: inactive

## c1ccc(CCCN2CCN(CCOC(c3ccccc3)c3ccccc3)CC2)cc1
[4]
  outcome: inactive

## CCN1C[C@]2(OC(=O)c3ccccc3NC(C)=O)CC[C@H](OC)[C@@]34[C@H]5CC6[C@@H](OC)C[C@](O)(C(C[C@@H]23)[C@@H]14)[C@@]5(O)[C@@H]6OC
[5]
  Potency: inactive

## Cc1ccccc1-n1c(Cn2cnc3c(N)ncnc32)nc2cccc(C)c2c1=O
[5]
  Potency: inactive

## CCOP(=O)(NC(C)C)Oc1ccc(SC)c(C)c1 (stereo not given)
[1]
  outcome: inactive
[2]
  Potency: inactive

## O=C(Nc1ccccc1-c1ccc(Cl)cc1)c1cccnc1Cl
[1]
  outcome: inactive
[2]
  Potency: inactive

## O=[N+]([O-])c1c2ccccc2cc2ccccc12
[1]
  outcome: inactive
[2]
  Potency: inactive

## CC[N+]1(CCOC(=O)C(O)(c2ccccc2)c2ccccc2)CCCCC1
[1]
  outcome: inactive
[2]
  Potency: inactive

## COc1ccc(N(C(=O)Oc2c(C)cccc2C)c2ccnc(Nc3ccc(N4CCN(C)CC4)cc3)n2)c(OC)c1
[5]
  Potency: inactive

## C1CCC(NC2CCCCC2)CC1
[1]
  outcome: inactive
[2]
  Potency: inactive

## OCCCBr
[1]
  outcome: inactive
[2]
  Potency: inactive

## O=C(O)COc1nc(Cl)c(Cl)cc1Cl
[1]
  outcome: inactive
[2]
  Potency: inactive

## C/C=C(/C)C(=O)O[C@H]1C(C)=C2[C@H]([C@@H]1OC(=O)CCCCCCC)[C@@](C)(OC(C)=O)C[C@H](OC(=O)CCC)[C@@]1(O)[C@H]2OC(=O)[C@@]1(C)O
[5]
  Potency: 16.5 nM (active)

## CN[C@@H]1Cc2cccc3[nH]c(=O)n(c23)C1
[5]
  Potency: inactive

## O=[N+]([O-])c1cc([N+](=O)[O-])c2ccccc2c1
[1]
  outcome: inactive
[2]
  Potency: inactive
